An excerpt weighted towards active compounds, which were near 6.3% of everything screened.
RORg inh = inhibitors of mouse ROR gamma transcriptional activity; P51450; Drosophila S2 Gal4-RORgamma UAS-luciferase reporter, 20 h; Potency, µM (series often up to 53.6 µM), hits mostly inhibitors; 310,000 compounds, 5.4% hits; further: nearly all actives have a fitted effect of over 60% in size
Target sequence (P51450 whole entry, looked up, the tested form may be a part): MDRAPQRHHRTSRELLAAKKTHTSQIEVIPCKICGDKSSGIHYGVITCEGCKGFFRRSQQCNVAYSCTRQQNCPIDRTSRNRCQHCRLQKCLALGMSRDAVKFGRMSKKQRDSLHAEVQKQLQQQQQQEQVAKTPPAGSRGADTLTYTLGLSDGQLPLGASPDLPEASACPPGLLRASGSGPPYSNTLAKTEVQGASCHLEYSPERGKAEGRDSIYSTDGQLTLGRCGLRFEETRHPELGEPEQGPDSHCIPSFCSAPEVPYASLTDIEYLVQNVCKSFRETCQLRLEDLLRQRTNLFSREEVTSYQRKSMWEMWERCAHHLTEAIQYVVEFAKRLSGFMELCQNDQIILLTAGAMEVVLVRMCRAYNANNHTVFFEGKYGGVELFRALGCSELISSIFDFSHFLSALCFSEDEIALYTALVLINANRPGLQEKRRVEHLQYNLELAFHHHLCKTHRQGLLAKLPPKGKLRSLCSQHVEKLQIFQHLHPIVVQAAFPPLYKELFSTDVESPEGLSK
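Stably transfected Drosophila Schneider cells are the test system, with ROR gamma fused to Gal4 and luciferase under UAS control; luminescence is read after 20 hr of 700 uM copper sulfate induction at ambient temperature.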
S2 tox = reduces viability in counter-screen for ATXN expression inhibitors; S2 cells (HEK-293 line with an ATXN2-luciferase reporter) viability, CellTiter-Fluor protease fluorescence, 24 h; Potency, µM (series often up to 56.7 µM), hits mostly cytotoxic; 400,000 compounds, 0.49% hits; AID 651635; further: nearly all actives have a fitted effect of over 40% in size
HepG2 viability = counter-screen for TGF-b inhibitors: cytotoxicity in HepG2 cells; 410,000 compounds, 0.76% hits; Potency, µM (highest dose often 46.1 µM), usual class: cytotoxic; HepG2 CAGA-GFP viability, ATP luminescence, 18 h; AID 588856
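HepG2 CAGA-GFP cells (1000/well, DMEM with 1% FBS) received compound, then TGF-beta at 500 pg/mL final, and were incubated 18 hours at 37 degrees C. Viability was read by CellTiter-Glo luminescence. Media-only wells were set as complete cell-killing and DMSO as no toxicity.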
TGFb inhibitor = inhibitors of TGF-b signaling | Potency, µM (top dose mostly 46.1 µM), hits mostly inhibitors | 410,000 compounds, 1.2% hits | AID 588855 | HepG2 CAGA-GFP TGF-b/SMAD3 reporter, GFP fluorescence, 18 h; TGF-beta stimulated, 500 pg/mL final; further: nearly all actives have a fitted effect of over 65% in size
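HEPG2 CAGA-GFP, 1000 cells/well; 2 h settle, 37 C; cpd via pin tool; TGF-b 500 pg/mL final; 18 h, 37 C; GFP imaging ex488/em500-530; %Activity normalised to -TGF-b and +DMSO controls; CRC fit, curve class.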
Gal4-VP16 FLuc = inhibits Gal4-VP16 luciferase reporter, ROR gamma counter-screen | 310,000 compounds, 3.5% hits | Drosophila S2 Gal4-VP16 UAS-luciferase, luminescence, 20 h | Potency, µM (highest dose often 53.6 µM), actives largely listed as inhibitors;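 further: Gal4-VP16 expression switched on by copper sulfate through the metallothionein promoter; nearly all actives have a fitted effect of over 50% in size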
ATXN2 expr inh = reduces ATXN2 reporter expression in HEK-293 cells; Potency, µM (doses to about 57 µM), most hits filed as inhibitors; AID 1745845; 360,000 compounds, 0.72% hits; HEK-293 ATXN2-luciferase reporter, luminescence, 24 h; further: nearly all actives have a fitted effect of over 55% in size
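qHTS (up to 57 uM final) was run with 24 h compound exposure of reporter cells at 37 °C. Each well was multiplexed: SteadyGlo luminescence measured ATXN2-luciferase expression after a fluorogenic Gly-Phe-AFC viability readout (25 uM final).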
A number is an active result; - = inactive; ? = inconclusive; . = no result shown; [ ] = remark or other dose. The call rests on the fitted dose curve; in most records, active means well fitted curve in the direction sought with a large enough effect; inconclusive means small, poorly fitted or top-dose-only effect, or another doubt; inactive means no such curve, though single readings can be large; an effect the other way counts as inactive or inconclusive.

SMILES | RORg inh | S2 tox | HepG2 viability | TGFb inhibitor | Gal4-VP16 FLuc | ATXN2 expr inh
CN(C)c1ncc2nc(-c3ccc(Cl)cc3)c(=O)n(Cc3cccs3)c2n1 | - | . | . | . | - | .
O=C(COc1ccc(Cl)cc1)N/N=C/c1cccc2cccnc12 | 13µM | - | - | ? | 10µM | 25µM
Cc1ccc(OCCCN2C(=O)C(=O)c3cc(C)ccc32)cc1 | - | ? | - | - | - | -
COc1cc(/C=N/NC(=S)NC(C)C)ccc1OCC(=O)Nc1c(C)cc(C)cc1C | 0.708µM | - | - | - | 0.501µM | -
CC(=O)Nc1cc2c3ccccc3ccc2c2ccccc12 | . | - | - | - | . | -
COc1cc2c(C(=O)N3CCN(C)CC3)c(C)oc2cc1Br | - | - | - | - | - | -
Oc1c(C(Nc2cccnc2)c2ccc(C(F)(F)F)cc2)ccc2cccnc12 (stereo not drawn) | . | . | - | ? | . | .
C#CCN(C[C@@H]1[C@@H](OC(=O)NCc2ccc(OC)c(OC)c2)[C@@H](OC(=O)NCc2ccc(OC)c(OC)c2)Cn2c(=O)ccc(=O)n21)S(=O)(=O)c1ccc(C)cc1 | . | 20µM | - | ? | . | ?
CCCCCCCN(c1ccccc1)C1C[C@H]2CCCC(=O)N3CC[C@@H](C1)[C@@H]23 (stereo partly drawn) | . | . | - | 14.1µM | . | .
O=C(CSc1nnc(-c2ccco2)o1)c1ccc([N+](=O)[O-])cc1 | 0.79µM | - | - | - | 0.89µM | .
Nc1nc(Nc2ccc(Cl)cc2)nc2ccccc12 | - | - | - | 18µM | ? | -
CCc1noc(C)c1C(=O)N1CCOc2ccc(CN3CCN(c4ccccn4)CC3)cc2C1 | . | - | . | . | . | .
CCOC(=O)CNC(=S)N(Cc1ccccc1F)C1CCCCC1 | 11µM | - | - | - | - | -
N#C/C(=C/c1ccc(N2CCCCC2)o1)c1cccc(F)c1 | 7.08µM | - | - | - | 10µM | -
COc1ccccc1OCCNS(=O)(=O)c1ccc2oc3ccccc3c2c1 | - | - | - | ? | ? | -
C=CCSc1n[nH]c(-c2ccc(OCCCC)cc2)n1 | 8.9µM | 28µM | - | ? | 8.9µM | ?
O=C(CN1CC(c2ccccc2)CC1=O)N/N=C/c1cc(Br)ccc1O (stereo not drawn) | 4.5µM | - | - | - | 3.2µM | 14µM
CCOc1ccc(NC(=O)c2c(NC(=O)CNCCN3CCOCC3)sc3c2CCC3)cc1 | 0.562µM | ? | - | ? | 0.1µM | ?
CC(C)N(C(C)C)S(=O)(=O)c1ccc(NN)nc1 | 14.1µM | - | - | - | ? | .
CC1CCN(CCn2c(=S)[nH]c3ccccc3c2=O)CC1 | ? | - | - | - | - | -
CCS(=O)(=O)c1ncc(Cl)c(C(=O)N2CCN(c3cccc(Cl)c3)CC2)n1 | . | . | 3.2µM | 1µM | . | .
COc1cccc(C2=NN(C(=O)C3CC3)C(O)(C(F)(F)F)C2)c1 (stereo not drawn) | . | - | - | - | . | .
Cc1ccccc1OCCNC(=S)Nc1ccccc1 | 3.16µM | - | - | ? | 5.62µM | -
COc1ccc(C(=O)NCCN2Cc3cc(C)ccc3OC(C)C2)c(OC)n1 (stereo not drawn) | . | - | . | . | . | .
Cc1[nH]n(-c2ccccc2)c(=O)c1/C=C1/C=c2ccccc2=N1 | - | - | - | - | ? | -
SMILES | RORg inh | S2 tox | HepG2 viability | TGFb inhibitor | Gal4-VP16 FLuc | ATXN2 expr inh
O=c1cc(-c2ccccc2)oc2cc(O)c(O)cc12 | - | . | . | . | - | .
CC(C)C1COC(c2cccn2Cc2ccccc2Cl)=N1 (stereo not drawn) | ? | - | - | - | - | -[11.3 µM]
CCN(CC)CC1CN(N=Cc2ccc([N+](=O)[O-])o2)C(=O)O1 (stereo not drawn) | . | ? | - | ? | . | -
CS/C(N)=N/N=C/c1cc(Br)cc(Br)c1O | 0.63µM | - | - | 6.3µM | 2.5µM | .
O=C(Nc1cn[nH]c1-c1nc2ccc(CN3CCOCC3)cc2[nH]1)NC1CC1 | . | . | . | . | . | 5.44µM
Cc1ccc(O/C=C2/Nn3c(nnc3-c3cc(-c4ccccc4)n[nH]3)S2)cc1 | . | . | - | - | . | .
CC(C)(C)NC(=S)NC(=O)C12CC3CCC(CC(C3)C1)C2 | 2.8µM | - | - | - | 4.5µM | -
Oc1ccc(C[C@@H]2CNCCN2CCc2cc(C(F)(F)F)cc(C(F)(F)F)c2)cc1 | . | ? | - | ? | . | 20µM
O=C(NCCCc1ccccc1)Nc1ccccc1 | - | - | - | - | - | -
CC1CCC(n2c(=S)[nH]c3ccccc3c2=O)CC1 (stereo not drawn) | 0.199µM | - | - | - | 1µM | -
O=C(Nc1ccccc1)c1cc(C2CCCN(C(=O)c3ccccc3)C2)on1 (stereo not drawn) | . | - | - | - | . | -
O=C1NC[C@H](CCCCN2C[C@H](Cc3ccc(O)cc3)N(CCc3ccccc3)C(=O)C2=O)N(CCc2ccc(O)cc2)C1=O | . | - | . | . | . | -
CCc1nnc(NC(=O)c2ccc(S(=O)(=O)N(CCOC)CCOC)cc2)s1 | - | . | - | - | - | -
Cc1cc(C(=O)N/N=C/c2cccs2)n[nH]1 | - | - | - | - | - | -
Cc1occc1C(=O)NNC(=S)Nc1ccccc1 | 14.1µM | - | - | - | - | -
Brc1ccc(-c2ccc(/C=N/Nc3nc(N4CCOCC4)nc(N4CCOCC4)n3)o2)cc1 | - | - | - | - | - | -
Nc1nc(N)c2cc(S(=O)(=O)c3cccc(C(F)(F)F)c3)ccc2n1 | . | - | 1.26µM | - | . | .
O=C(Cc1ccsc1)NCC(=O)Nc1ccccc1Br | . | - | - | - | . | -
Cc1ccc2c(c1)c(=O)c1ccccc1n2CCCC(=O)Nc1ccc(C)c(F)c1 | . | . | - | 6.31µM | . | -
CCN(Cc1ccccc1)S(=O)(=O)c1ccc(C(=O)N(CCCN(C)C)c2nc3cc(OC)ccc3s2)cc1 | . | ? | 22µM | ? | . | ?
COc1cc2ccccc2cc1C(=O)NC(=S)Nc1nnn(C)n1 | 1µM | - | - | ? | 1.1µM | -
CNc1nc(NCCOc2ccccc2)c2sccc2n1 | . | ? | - | ? | . | -
O=C(Nc1ncc(Cc2cccc(Cl)c2)s1)c1cccs1 | 7.1µM | - | - | ? | 16µM | -
O=C(C1CCCCC1)N1C[C@H](n2cc(C3CC3)nn2)[C@@H](O)C[C@@H]1c1ccc(Cl)cc1 | . | - | - | - | . | -
C=CCC[C@@H](Cc1ccc(F)cc1)C(=O)OC[C@@H](Cc1c[nH]c2ccccc12)NC(=O)[C@H](CC=C)CC(=O)N[C@H](CO)Cc1ccccc1 | . | 25µM | - | ? | . | ?
SMILES | RORg inh | S2 tox | HepG2 viability | TGFb inhibitor | Gal4-VP16 FLuc | ATXN2 expr inh
O=C(CCCOc1ccc(Cl)cc1)N1CCOCC1 | - | - | - | - | - | -
CC1(C(=O)O)CCCN1C(=O)c1cccc2ccccc12 (stereo not drawn) | . | - | - | - | . | -
CCCCCC(=O)NNC1=NCC(Cc2cccc(Cl)c2)S1 (stereo not drawn) | 0.79µM | - | - | - | 5µM | -
O=C(O)CCCCC(CCSCc1ccccc1)SCc1ccccc1 (stereo not drawn) | . | . | . | . | . | -
COc1cccc(-c2nnc3sc(C4CCCCC4)nn23)c1 | - | - | - | ? | - | -
S=C1NCN(Cc2ccco2)CN1c1ccccc1 | ? | - | - | - | - | -
N#C/C(=C(/O)c1cccs1)c1nnc2n1CCCCC2 | 10µM | - | - | - | ? | -
CCc1nnc(NC(=O)c2ccc(S(=O)(=O)N3CCCC(C)C3)cc2)s1 (stereo not drawn) | - | - | - | - | - | -

High-throughput results as filed in PubChem.
